Measured values from PubChem BioAssay (Tox21).
Results filed as inconclusive are left out. Values without a mark were called inactive. The call rests on the fitted dose curve; in most records, active means well fitted activation curve with a large enough effect in the signal ratio in the repeat runs (not every such curve was filed as active); inconclusive means weak or mixed curves; inactive means flat fitted curve, though single readings scatter; the % refers to the signal ratio.

Test: qHTS assay to identify small molecule agonists of H2AX (AID 1224845)
Settings: CHO-K1 phospho-H2AX Ser139 HTRF, 3 h; series mostly up to 154 µM; activation (H2AX phosphorylation): at the top concentration
Description: National Center for Advancing Translational Sciences [NCATS]
NIH Chemical Genomics Center [NCGC]
U.S. Environmental Protection Agency [EPA]
National Institutes of Environmental Health Sciences [NIEHS]
National Toxicology Program [NTP]
U.S. Food and Drug Administration [FDA]
HTRF phospho-H2AX (Ser139) assay (Cisbio Bioassays, US) enables the quantitative detection of the histone variant H2AX when phosphorylated on serine 139. When double-stranded DNA breaks, either by ionizing radiation or endogenous physiological processes, H2AX becomes phosphorylated at Ser139. This phospho-Ser139 serves as a sensitive biomarker for the detection of such breaks, localizing the site of DNA repair. So, HTRF phospho-H2AX Ser139 is a pertinent assay to study genome stability, the cell cycle, DNA repair, and it serves as a biomarker for cancer, and to understand aging. Wild type CHO-K1 cells were used to identify the inducers of Phospho-H2AX Ser 139 from the Tox21 10K compound collections.
Tox21 Assay Protocol Summary:
The CHO-K1 cells suspended in culture medium containing 10% FBS were dispensed at 1000 cells/ 3 ul/well in 1536-well white wall/solid bottom plates (Greiner Bio-One North America, NC) using a Multidrop Combi (Thermo Fisher Scientific Inc., Waltham, MA). After the assay plates were incubated at 37C overnight, 23 nl of compounds at 15 concentrations (from 5-48 columns) or positive control (from 1 to 4 columns) were transferred to the assay plates using a Pintool station (Wako, San Diego, CA) into each well resulting in a final DMSO concentration of 0.76%. After 3hr incubation at 37C, 1 uL/well Supplemented Lysis buffer (diluted 100 fold blocking reagent in lysis buffer) (HTRF Phospho-H2A.X (S139) Assay kit from Cisbio US Inc., Bedford, MA) was added using a Flying Reagent Dispenser (FRD) (Aurora Discovery, CA). After 10sec spin at 1000 rpm in a plate centrifuge, the assay plates were incubated at room temperature for 30 min. Then followed by the addition of 1 uL/well detection buffer (containing a mixture of two antibodies, one labeled with cryptate, Anti pH2AX (S139)-K and another labeled with d2, Anti H2AX-d2) using FRD. After incubation at room temperature for 24 hr, the time resolved fluorescence at excitation 320 nm and emissions at 665 nm and 620 nm was measured using an Envision plate reader (PerkinElmer, Waltham, MA).
On the % scale 0 is the no-effect control and ±100 the full control effect.

Point of comparison: `CC(=O)O[C@@H]1C(=O)O[C@@H]2[C@H]1OC(=O)[C@@H]2OC(C)=O`, “activation (H2AX phosphorylation)” value 4.75% [at 70.9 µM]. Against it:
- O=S1(=O)N=C(O)c2ccccc21 — lower, -0.577% [at 70.9 µM]
- Nc1nc(N)c(-c2ccccc2)s1 — lower, -0.0228% [at 70.9 µM]
- Cc1ccc(O)c([C@H](CCN(C(C)C)C(C)C)c2ccccc2)c1 — lower, -1.14% [at 70.9 µM]
- N=C(N=C(N)N)N1CCOCC1 — lower, 1.44% [at 70.9 µM]
- NC(=S)N/N=C/c1cccnc1 — lower, -2.86% [at 70.9 µM]
- CC(C)NCC(O)c1cc(O)cc(O)c1 (stereo not given) — lower, 0.0285% [at 70.9 µM]
- Cc1ccc(C(=O)C(C)CN2CCCCC2)cc1 (stereo not given) — lower, 0.0586% [at 70.9 µM]
- CN1CCC[C@@H]1c1cccnc1 — lower, 0.0616% [at 70.9 µM]
- c1ccc(-c2nc[nH]c2-c2ccccc2)cc1 — lower, 0.217% [at 70.9 µM]
- FC(F)(F)C(F)(F)C(F)(F)C(F)(F)C(F)(F)C(F)(F)CCI — lower, -2.47% [at 70.9 µM]
- CC(Cc1cccc(C(F)(F)F)c1)NCCOC(=O)c1ccccc1 (stereo not given) — lower, 0.297% [at 70.9 µM]
- CN(C(=O)CCCOc1ccc2[nH]c(=O)ccc2c1)C1CCCCC1 — lower, 0.705% [at 70.9 µM]
- Cc1cc(CC(=O)O)c(C)n1-c1ccc(Cl)cc1 — lower, 0.642% [at 70.9 µM]
- CN(C)CCCOc1nn(Cc2ccccc2)c2ccccc12 — lower, 0.645% [at 70.9 µM]

Point of comparison: `CCCC(C)C`, “activation (H2AX phosphorylation)” value -0.103%. Against it:
- C#CCOC(=O)[C@@H](C)Oc1ccc(Oc2ncc(Cl)cc2F)cc1 — lower, -3.57%
- CC(C)c1cccc(C(C)C)c1NC(=O)NS(=O)(=O)c1cc(C(C)(C)O)co1 — higher, 0.257%
- COCCO — lower, -1.94%
- CCCCCCCCCCCCCCC1CO1 (stereo not given) — lower, -1.91%
- Cc1ccc2c(ccc3ccccc32)c1 — higher, 8.23%
- O=C(Cl)c1ccc([N+](=O)[O-])cc1 — lower, -2.25%
- Cc1ccccn1 — lower, -2.62%
- CC(C)CCCCCCOC(=O)c1ccc(C(=O)OCCCCCCC(C)C)c(C(=O)OCCCCCCC(C)C)c1 — higher, 0.603%
- Cc1ncsc1CCO — lower, -0.761%
- O=C(O)c1cccc(N(Cc2cccnc2)c2ccc(OC(F)F)c(OC(F)F)c2)c1 — higher, 0.764%
- CC(=O)/C(C)=C/C1C(C)=CCCC1(C)C (stereo not given) — higher, 0.98%
- O=C(O)C(c1ccc(Cl)cc1)c1ccc(Cl)cc1 — higher, 0.903%
- C=C(C)C(=O)OCCN(C)C — higher, 0.347%
- COC(Cc1ccccc1)OC — higher, -0.021%
- CCCC(=O)OCC — lower, -2.93%
- O=C1CCCCCO1 — lower, -1.96%
- Cc1cc(NC(=O)C(=O)O)cc(C)c1Oc1ccc(O)c2c1CCC2 — higher, 2.1%
- CCc1nn(C2CCCCC2)c2cc(C3(C#N)CCC(C(=O)O)CC3)ccc12 (stereo not given) — higher, 2.71%
- CCCCCC/C=C/C=O — higher, 0.996%
- CC(C)(C)c1ccc(S)cc1 — lower, -2.68%
- c1ccc(CNCc2ccccc2)cc1 — lower, -0.131%
- O=S(=O)(O)c1ccc(O)c2ncccc12 — higher, 0.996%
- CC1(C)[C@H]2CC[C@]1(C)[C@H](O)C2 — higher, 0.289%

`NC[C@H]1O[C@H](O[C@H]2[C@H](O)[C@@H](O[C@H]3O[C@H](CO)[C@@H](O)[C@H](N)[C@H]3O)[C@H](N)C[C@@H]2N)[C@H](O)[C@@H](O)[C@@H]1O` gave an activation (H2AX phosphorylation) of -0.622% [at 14 µM].
